Measured values: PubChem BioAssay (EPA / NIEHS)
Records with an inconclusive call do not appear. Active and inactive are the calls of the source. Rule for the calls: active = hit-call score of the fitted dose curve at least 0.9, where 1 is the maximum; inconclusive = response in the unintended direction; inactive = score below 0.9.

The molecules below were run on glucuronosyltransferase (UGT1A1), UGT1A1 (gene 54658) (assay: CLD_UGT1A1_48hr: CellzDirect (CLD) Gene Expression Assay for glucuronosyltransferase (UGT1A1) at 48 hours (AID 2283709);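 note: actives increase expression relative to DMSO so potency refers to induction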).
Experimental: CLD_48hr is a cell-based, multiplexed-readout assay that uses hepatocyte, a human liver primary cell, with measurements taken at 48 hours after chemical dosing in a 96-well plate.CLD_UGT1A1_48hr is one of 16 assay component(s) measured or calculated from the CLD_48hr assay. It is designed to make measurements of mRNA induction, a form of inducible reporter, as detected with chemiluminescence signals by Quantitative Nuclease Protection Assay (qNPA) technology.Data from the assay component CLD_UGT1A1_48hr was analyzed at the endpoint, CLD_UGT1A1_48hr, in the positive analysis fitting direction relative to DMSO as the negative control and baseline of activity. Using a type of inducible reporter, gain-of-signal activity can be used to understand changes in the reporter gene as they relate to the gene UGT1A1. Furthermore, this assay endpoint can be referred to as a primary readout. To generalize the intended target to other relatable targets, this assay endpoint is annotated to the transferase intended target family, where subfamily is glucuronosyltransferase.
Human hepatocyte cultures were treated daily for two consecutive days with fresh dosing solutions containing appropriate concentrations of the 320 ToxCast chemicals (chemical identities were blinded to CellzDirect and other ToxCast collaborators), vehicle control (0.2% DMSO), and positive control inducers as summarized in Table 1. Due to the large number of treatment groups and chemicals examined, the ToxCast chemicals were divided into two groups (spanning two independent cultures of hepatocytes from separate donor preparations (Hu778: ToxCast plates 1 and 2; Hu776: ToxCast plates 3 and 4). Each preparation of human hepatocyte cultures was treated with respective vehicle control, medium only control, set of six positive controls/reference chemicals for the five hepatic receptor pathways, and a subset of eight of the ToxCast chemicals (indoxacarb, pyrithiobac-sodium, norflurazon, cyhalofop-butyl, methomyl, thiram, acetochlor, and propiconazole). These replicate data, coupled with internal replicates designed within the blinded ToxCast chemical library, provided additional data to evaluate interindividual differences between hepatocyte preparations and their potential impact on chemical profiles.Cell morphology and integrity were evaluated using phase-contrast microscopy as an indicator of hepatocyte cell health (Tyson & Green, 1987). Cultures for each treatment group (i.e., media, vehicle [0.2% DMSO], positive control inducers [multiple concentrations], and the ToxCast chemicals [multiple concentrations]) were observed and cell morphology was assessed relative to vehicle control cultures at each harvest time point (0, 6, 24, or 48 h). […] Images were evaluated at the conclusion of the study to assess changes in cell integrity and account for the effects of chemical exposure on uncharacteristic changes in concentration-dependent gene expression profiles. The results from these determinations of apparent cytotoxicity were annotated (yes/no) alongside the corresponding qNPA data for reference.At the conclusion of each treatment period, hepatocyte cultures (96-well) were washed with 1 volume of HBSS, lysed by addition of 25 ul ArrayPlate lysis buffer (HTG, Tucson, AZ), and 70 ul/well of Denaturation Oil, denatured by incubation at 95C for 10 min, and frozen at approximately -70C until analysis by nuclease protection assay (qNPA) (Roberts et al., 2007). For qNPA analysis, cell lysates were thawed at 50C for approximately 30 min, qNPA probes were added, and samples were incubated at 95C for 10 min to begin the detection process by denaturing the target RNA, dissociating the duplexes and secondary structure hybridization. At the conclusion of the hybridization period, S1 nuclease reagent was added to each sample to digest all nonprotected nucleotides at 50C for 60-90 min. […]
CCCSP(=O)(OCC)Oc1ccc(Br)cc1Cl (stereo not given) was tested, and the AC50 was 20 µM (active).
Nc1c(Cl)cc([N+](=O)[O-])cc1Cl was tested, and the outcome was “inactive”.
In the case of CCCCOC(=O)c1ccccc1C(=O)O, the outcome is reported as “inactive”.
With COc1cc(OC)nc(Sc2cccc(Cl)c2C(=O)O)n1 the outcome was “inactive”.
For CCC(=O)Nc1ccc(Cl)c(Cl)c1, the outcome was “inactive”.
CCNc1nc(Cl)nc(NC(C)(C)C#N)n1 was tested, and the outcome was “inactive”.
With CCCCSP(=O)(SCCCC)SCCCC the AC50 was 20 µM (active).
In the case of COc1cccc(C(=O)NN(C(=O)c2cc(C)cc(C)c2)C(C)(C)C)c1C, the AC50 is reported as 8.82 µM (active).
For CSc1nnc(C(C)(C)C)c(=O)n1N, the outcome was “inactive”.
For CCOP(=O)(NC(C)C)Oc1ccc(SC)c(C)c1 (stereo not given), the outcome was “inactive”.
In the case of CCCOCC(=Nc1ccc(Cl)cc1C(F)(F)F)n1ccnc1, the outcome is reported as “inactive”.
With CNC(=O)Oc1cccc2c1OC(C)(C)O2 the outcome was “inactive”.
CCc1cccc(CC)c1N(COC)C(=O)CCl was tested, and the outcome was “inactive”.
For CCCCN(CC)c1c([N+](=O)[O-])cc(C(F)(F)F)cc1[N+](=O)[O-], the AC50 was 7.05 µM (active).
CCOP(=S)(OCC)SCCSCC was tested, and the AC50 was 4.17 µM (active).
In the case of CCCOc1nn(C(=O)NS(=O)(=O)c2ccccc2C(=O)OC)c(=O)n1C, the outcome is reported as “inactive”.
C#CCC1=C(C)C(OC(=O)C2C(C=C(C)C)C2(C)C)CC1=O (stereo not given) was tested, and the AC50 was 3.87 µM (active).
Cc1nn(-c2cc(NS(C)(=O)=O)c(Cl)cc2Cl)c(=O)n1C(F)F was tested, and the outcome was “inactive”.
In the case of CCOP(=S)(OCC)OC(Cl)C(Cl)(Cl)Cl (stereo not given), the AC50 is reported as 4.19 µM (active).
With COc1ccc(C(=CC(=O)N2CCOCC2)c2ccc(Cl)cc2)cc1OC the outcome was “inactive”.
With CCOP(=O)(OCC)Oc1cc(C)nc(C(C)C)n1 the outcome was “inactive”.
C[N+]1(C)CCCCC1 was tested, and the outcome was “inactive”.
In the case of CCc1cnc(C2=NC(C)(C(C)C)C(=O)N2)c(C(=O)O)c1 (stereo not given), the outcome is reported as “inactive”.
For CCOP(=S)(OCC)Oc1ccc([N+](=O)[O-])cc1, the AC50 was 2.67 µM (active).
With CCOP(=S)(OCC)Oc1cc(C)nc(C(C)C)n1 the outcome was “inactive”.
With CC(C)N(C(=O)SCC(Cl)=C(Cl)Cl)C(C)C the outcome was “inactive”.
With CNc1cnn(-c2cccc(C(F)(F)F)c2)c(=O)c1Cl the outcome was “inactive”.
With C=C(C)[C@H]1Cc2c(ccc3c2O[C@@H]2COc4cc(OC)c(OC)cc4[C@@H]2C3=O)O1 the outcome was “inactive”.
With COP(=O)(OC)C(O)C(Cl)(Cl)Cl (stereo not given) the AC50 was 0.0665 µM (active).
In the case of CCOP(=S)(OCC)Oc1ccc2c(C)c(Cl)c(=O)oc2c1, the outcome is reported as “inactive”.
With CC(COc1ccc(Oc2ccccc2)cc1)Oc1ccccn1 (stereo not given) the AC50 was 4.89 µM (active).
With C#CC(C)(C)NC(=O)c1cc(Cl)cc(Cl)c1 the AC50 was 6.38 µM (active).
For Cc1cc(C2CC2)nc(Nc2ccccc2)n1, the outcome was “inactive”.
For COP(=O)(NC(C)=O)SC (stereo not given), the outcome was “inactive”.
In the case of CC(C)=CC1C(C(=O)OCN2C(=O)C3=C(CCCC3)C2=O)C1(C)C (stereo not given), the outcome is reported as “inactive”.
With CCOP(=S)(Oc1cnc(C(C)(C)C)nc1)OC(C)C (stereo not given) the AC50 was 0.439 µM (active).
For CCOC(=O)COc1cc(-c2nn(C)c(OC(F)F)c2Cl)c(F)cc1Cl, the AC50 was 6.18 µM (active).
In the case of CCCSP(=O)(OCC)SCCC, the outcome is reported as “inactive”.
For CC1(C(=O)Nc2ccc(O)c(Cl)c2Cl)CCCCC1, the outcome was “inactive”.
For CC(Oc1cccc(Cl)c1)C(=O)O (stereo not given), the outcome was “inactive”.
